Eya2 inh – qHTS Assay for Inhibitors of the Phosphatase Activity of Eya2. Protein phosphatase EYA2 (Homo sapiens), O00167. actives 0.006% (n = 330,000). Potency, µM (titrated, usually from 76.9 µM), without a hit: at the top dose activity, negative = inhibition, hits mostly inhibitors. recombinant Eya2, OMFP fluorescence dephosphorylation (OMFP is methylfluorescein phosphate); further: potency means the concentration at half of the fitted maximal effect; on the % scale 0 is the no-effect control and ±100 the full control effect
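Eya2 protein (added as 0.2 uM solution) was preincubated with compound for 10 min at ambient temperature in 50 mM HEPES pH 7.5, 50 mM NaCl, 5 uM MgCl2, 0.05% BSA, 1 mM DTT. OMFP (added at 50 uM) then reacted 10 min; fluorescence read at 485/525 nm.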
D1 agonist – Allosteric Agonists of the Human D1 Dopamine Receptor: qHTS. actives 1% (n = 360,000). HEK293 T-REx D1 cells, calcium flux, agonist mode. activation, % at 2 µM. D(1A) dopamine receptor (Homo sapiens), P21728; in the data active means activation above about 30%; further: 0% is about no effect
Target sequence (P21728 whole entry, looked up): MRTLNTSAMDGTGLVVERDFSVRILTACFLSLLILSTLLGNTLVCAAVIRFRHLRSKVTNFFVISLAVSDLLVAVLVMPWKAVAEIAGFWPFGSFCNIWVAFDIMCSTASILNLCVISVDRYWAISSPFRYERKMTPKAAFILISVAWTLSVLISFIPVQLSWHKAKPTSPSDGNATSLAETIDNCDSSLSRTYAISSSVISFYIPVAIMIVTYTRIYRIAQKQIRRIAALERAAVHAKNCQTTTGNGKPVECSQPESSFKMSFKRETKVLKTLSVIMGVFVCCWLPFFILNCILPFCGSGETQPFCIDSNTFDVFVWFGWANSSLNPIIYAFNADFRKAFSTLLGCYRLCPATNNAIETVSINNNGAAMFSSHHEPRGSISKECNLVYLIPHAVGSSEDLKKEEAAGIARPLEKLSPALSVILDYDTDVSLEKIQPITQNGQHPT
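Tetracycline-induced HEK293 TREx D1 cells, force-coupled to calcium signalling, were dye-loaded with a no-wash calcium kit. Compound was pin-added after a 10 s baseline. Fluorescence was read kinetically at 1 cycle/s for 180 s, with calcium rises flagged as agonism.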
D1 PAM – Potentiators of Human D1 Dopamine Receptor: qHTS | D(1A) dopamine receptor (Homo sapiens), P21728 | HEK293 TREx D1 cells, calcium flux, dopamine EC20 potentiation | potentiation, % at 10 µM | actives 0.036% (n = 360,000); in the data active means potentiation above about 30%; further: 0% is about no effect
USP2a inh – qHTS Assay for Inhibitors of Ubiquitin-specific Protease USP2a Using CHOP2 as the Reporter; AID 463254, 2010; actives 0.01% (n = 330,000); Potency, µM (top dose mostly 38.3 µM), for the others: at the top dose activity change, negative = inhibition, actives largely listed as inhibitors; Ubiquitin carboxyl-terminal hydrolase 2 (Homo sapiens), O75604; USP2 core, Ub-CHOP2 coupled fluorogenic reporter, 485/531;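 further: potency means the concentration at half of the fitted maximal effect; plate controls were DMSO wells for no effect and full inhibition by NEM control for full effect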
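USP2 core (10nM final) preincubated 30min RT with compound in 20mM Tris-HCl pH 8.0, 2mM CaCl2, 2mM beta-mercaptoethanol, 0.05% CHAPS; 25nM Ub-CHOP2 plus 25nM reporter substrate added, fluorescence (Ex485/Em531) read after 60min.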
GALK inhibitor – qHTS Assay for Inhibitors of Human Galactokinase (GALK) | P51570 | Purified GALK, Kinase-Glo residual ATP luminescence | Potency, µM (doses to about 57.5 µM), for the others: at the top dose activity change, negative = inhibition, usual class: inhibitors | actives 0.007% (n = 270,000) | AID 1868, 2009; further: potency means the concentration at half of the fitted maximal effect; on the % scale 0 is the no-effect control and ±100 the full control effect
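5 nM enzyme, 35 uM ATP, 100 uM galactose, 20 mM HEPES pH8.0, 5 mM MgCl2; 1 h RT; residual ATP by Kinase-Glo Plus luminescence, qHTS format.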
D1 antag – Antagonist of Human D 1 Dopamine Receptor: qHTS. actives 3.2% (n = 360,000). HEK293 TREx D1 cells, calcium flux, dopamine EC80; hits give low values. activity change, negative = inhibition, % at 10 µM. AID 504652, 2011; in the data active means activity change below about -30%; further: on the % scale 0 is the no-effect control and ±100 the full control effect
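Compound effects on dopamine-evoked calcium signalling were measured in tetracycline-induced HEK293 Trex D1 cells. Dopamine at EC80 followed a 180 s compound pre-read, and fluorescence was tracked kinetically for 180 s more.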
* marks the source's active call; other numbers are inactive results; ? = inconclusive; . = not tested or not shown; ! = not confirmed by another sample. In the library only some 3.9% were active in any assay of this set; here they are far more common. Unless noted, the call rests on the fitted dose curve; in most records, active means well fitted inhibition curve with a large enough effect; inconclusive means small, poorly fitted or top-dose-only effect, or effect the other way; inactive means flat fitted curve, though single readings scatter.

SMILES | Eya2 inh | D1 agonist | D1 PAM | USP2a inh | GALK inhibitor | D1 antag
CN(C)/N=C/C=C1\CCC/C(=C\c2ccc(F)c(F)c2)C1=O | -2% | 0 | -4 | 0% | -2% | .
Cc1ccc2c(c1)N(Cc1ccncc1)C(=O)C(C)O2 (configuration not stated) | 7% | 2 | -10 | 1% | 3% | -34*
CSCC(C)N1CCC(CO)(CCc2ccccc2)CC1 (configuration not stated) | 3% | 3 | 6 | 2% | -1% | -5
Nc1nc(Cl)nc2c1ncn2[C@@H]1O[C@H](COP(=O)(O)OP(=O)(O)OP(=O)(O)O)[C@@H](O)[C@H]1O | -10% | . | . | . | . | .
COc1cccc(N2CCN(Cc3nc(N)nc(Nc4ccccc4)n3)CC2)c1 | -2% | 0 | -5 | -1% | -3% | -15
CCN(Cc1ccccc1)S(=O)(=O)c1ccc(F)c(C(=O)Nc2cc(C(F)(F)F)ccc2Cl)c1 | . | 19 | -2 | . | . | -30*
COc1ccc(Cn2c(=O)[nH]c3cc(C(=O)NCCC(C)C)ccc3c2=O)cc1 | . | 1 | 0 | . | . | 5
Cc1nc2sccn2c(=O)c1CCN1CCC(=C(c2ccc(F)cc2)c2ccc(F)cc2)CC1 | 4% | 0 | -6 | -9% | -1% | 18
COc1ccc(S(=O)(=O)c2c(O)c(C)cc(NS(=O)(=O)c3ccc(Cl)cc3)c2C(C)C)cc1 | . | 1 | -5 | . | . | 4
CNC(=O)c1[nH]cnc1C(=O)N[C@@H](C)C(=O)OCc1ccccc1 | 9% | 7 | 3 | 0% | 6% | -34*
O=C(NCC1CCCN1S(=O)(=O)c1cccs1)c1cccc(Cl)c1 (configuration not stated) | -28% | 4 | -4 | 1% | . | -32*
Cn1c(=O)cc(SCC(=O)NCc2ccc(F)cc2)c2cc(Cl)ccc21 | . | 2 | -3 | . | . | -10
CCOC(=O)c1ccc(NC(=O)Cc2coc3cc(C)cc(C)c23)cc1 | . | 9 | -2 | . | . | 13
CCOC(=O)c1cc2c(=O)n3ccccc3nc2n(CC(C)C)c1=NC(=O)COc1ccc(Cl)cc1 | . | -1 | 0 | . | . | -39*
Cc1nnc2c(N3CCN(c4ccccc4F)CC3)nc3ccccc3n12 | . | 8 | -2 | . | . | -4
COc1cccc(-c2nnn(CCC(=O)O)n2)c1 | 2% | 0 | -10 | -5% | 17% | -40*
O=C(NCCS(=O)(=O)N1CCN(c2ccc(F)cc2)CC1)c1ccco1 | 15% | 2 | 1 | 2% | . | -42*
Cc1cccc(N(CC(O)Cn2c3ccccc3c3ccccc32)S(=O)(=O)c2ccc(F)cc2)c1 (configuration not stated) | . | 5 | -4 | . | . | 8
O=C(Nc1cccc([N+](=O)[O-])c1)c1ccc(-c2ccccc2)cc1 | -15% | 15 | -8 | -2% | 1% | -59*
Cc1n[nH]c(C)c1CCCCOc1ccc([N+](=O)[O-])cc1 | -15% | 13 | -7 | -4% | 0% | -39*
CCOC(=O)c1csc(NC(=O)CCSc2ccccc2)n1 | 11% | 19 | 1 | 1% | 7% | 13
CC(=O)n1nc(-c2ccco2)nc1N | 11% | 5 | -3 | 1% | -2% | 4
COc1ccc(/C=C(\C#N)C(=O)NCCc2ccccc2)cc1OCc1ccccc1 | 3% | 33* | -3 | -1% | -2% | -26
COc1cc(/C=C/C(=O)OCC(=O)Nc2ccc([N+](=O)[O-])cc2)ccc1O | -21% | 31* | -1 | 1% | 5% | -14
COc1ccc(/C=C/CN2CCC(CO)(Cc3ccccc3Cl)CC2)cc1 | -3% | 109* | 3 | -4% | 6% | -1
SMILES | Eya2 inh | D1 agonist | D1 PAM | USP2a inh | GALK inhibitor | D1 antag
Cc1cc2c(s1)c1cnn(Cc3ccc(C(F)(F)F)cc3F)c(=O)c1n2C | . | 4 | 2 | . | . | -4
Cc1ccccc1CNC(=O)Cc1ccccc1[N+](=O)[O-] | 1% | 1 | -3 | 2% | . | 1
CCNc1c(NS(=O)(=O)c2ccc(Br)s2)c(=O)oc2ccccc12 | -3% | -3 | -3 | 4% | 5% | -41*
Cc1cccc(-c2nc(SCCCOc3ccccc3Cl)n3[nH]c(=O)cc3n2)c1 | . | 2 | -5 | . | . | -25
CCOC(=O)c1ccc(NC(=O)CCc2c(C)nc3c(c(C)nn3C(C)(C)C)c2C)cc1 | . | 5 | -3 | . | . | 5
COC(=O)c1cccc(NC(=S)NCc2ccc(Cl)cc2)c1 | -15% | 35* | -6 | 1% | 0% | 0
NS(=O)(=O)c1ccc(Sc2ccccn2)c([N+](=O)[O-])c1 | -1% | 2 | -4 | 1% | 0% | -33*
COc1ccc(-c2csc(-c3c(N)c(C(=O)c4ccccc4)n4ccccc34)n2)cc1 | . | 0 | -2 | . | . | -3
CCCN(Cc1cccs1)C(=O)Nc1ccc(Br)cc1F | . | -1 | -1 | . | . | -24
Cc1ccc(-c2noc(CN(C(=O)c3cccs3)C(C)C)n2)cc1 | -16% | 3 | 0 | 1% | -2% | -30*
CC(=O)Oc1ccc(-c2cccc(C(=O)OCC(=O)N(C)c3ccccc3)c2)cc1 | -11% | 5 | -4 | -3% | 0% | -84*
Cc1ccc2[nH]c(O)c(N=NC(N)=S)c2c1 | 14% | 0 | 5 | 0% | -2% | -9
CCOC(=O)C(Cc1ccccc1)NC(=O)CCc1nnc2ccc(N3CCCCC3)nn12 (configuration not stated) | -1% | 2 | -5 | 2% | -8% | -33*

Compound activity (PubChem)
